# Calls of active or inactive are those of the source. Where a call stands in place of a potency, no number is given. Calls follow the shape of the dose curve; as a rule, active = well fitted inhibition curve with a large enough effect; inconclusive = small, poorly fitted or top-dose-only effect; inactive = flat fitted curve, though single readings scatter.
# Target: DNA dC->dU-editing enzyme APOBEC-3G (Homo sapiens) (UniProt Q9HC16)
# Assay: qHTS for inhibitors of Vif-A3G interactions: Validation (AID 588379)
# Conditions: Vif-A3G protein interaction assay; series mostly up to 46.1 µM
# In short: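 Yellow fluorescence (Ex 488, Em 500-530) of Vif-coexpressing HeLa A3G-eYFP cells, scanned by Acumen cytometer, reports blocked A3G degradation. Cells plated at 700/well overnight at 37 deg C before compound addition, then a further overnight compound incubation at 37 deg C.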
# Sequence of DNA dC->dU-editing enzyme APOBEC-3G (Homo sapiens) (Q9HC16 whole entry, looked up): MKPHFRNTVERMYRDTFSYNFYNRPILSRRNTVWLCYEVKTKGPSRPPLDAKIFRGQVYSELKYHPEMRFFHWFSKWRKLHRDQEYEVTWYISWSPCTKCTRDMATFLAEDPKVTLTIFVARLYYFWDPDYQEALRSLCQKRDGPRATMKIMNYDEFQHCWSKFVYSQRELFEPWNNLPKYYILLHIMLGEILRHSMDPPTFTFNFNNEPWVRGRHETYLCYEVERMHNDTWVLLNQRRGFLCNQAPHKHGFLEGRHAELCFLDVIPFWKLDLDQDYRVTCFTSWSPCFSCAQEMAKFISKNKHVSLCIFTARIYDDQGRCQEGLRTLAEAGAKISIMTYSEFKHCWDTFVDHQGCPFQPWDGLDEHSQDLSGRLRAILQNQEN
row,Structure (SMILES),Potency
1,NC/C=C\C(=O)O,inactive
2,Cc1nc2c(OCc3ccccc3)cccn2c1CC#N,inactive
3,O=C(O)c1ccccc1Nc1cccc(OCc2ccc3ccccc3n2)c1,inactive
4,O=[N+]([O-])c1cccc2cn[nH]c12,inactive
5,NCCS(=O)O,inactive
6,NCCNS(=O)(=O)c1cccc2c(Cl)cccc12,inactive
7,CSC(=N)N,inactive
8,NCCCNCCCCNCCCN,inactive
9,Cn1cc(C(=O)OCC2CCN(CCNS(C)(=O)=O)CC2)c2ccccc21,inactive
10,CC(C)(CO)Cc1cc(C(C)(C)C)c(O)c(C(C)(C)C)c1,inactive
